“And” between values parts separate entries of the source, which are not always exact repeats. Equal entries are not always repeated. Compounds without any hit were thinned out: in the full panel of roughly 79,000, 15% have a hit. A number with no mark means an inactive call. No stated cut-off is given here; in the data, active means growth inhibition above about 70%; inactive means the rest.

The first assay can be described thus: NCI Yeast Anticancer Drug Screen. Data for the cln2 rad14 strain (AID 165).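 Further: 0% = growth equal to vehicle treated cultures.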 Conditions: S. cerevisiae cln2 rad14 strain, stronger effect = higher value; at 50.0 µM unless noted. A digest of the protocol:
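Yeast strain cln2 rad14, bearing defects in cell cycle control and DNA repair, serves as the test system; values reflect growth inhibition compared with vehicle.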
Take `COc1ccc(/C(C)=N/NC(=O)c2ccncc2)cc1OC`: the growth inhibition is -12.7%.
Still for that read-out and setting: the figure for `CCCCCCCCSC(=N)N` is 18.1%.
With `O=C(NO)/C(CC(=O)c1cccc(O)c1)=N\O`, the growth inhibition was -8.55%.
Same read-out and setting: the figure for `CN(C)c1ccc(/C=C2\C(=O)/C(=C\c3ccc(N(C)C)cc3)c3ccccc32)cc1` is -12.5%; for `CCS(=O)(=O)c1ccc(NC(=O)OC2CCC3(C)C(=CCC4C3CCC3(C)C(C(C)CCCC(C)C)CCC43)C2)cc1` (configuration not stated) it is 20.4%; for `O=C1CC(Br)C(c2ccccc2)(c2ccccc2)O1` (configuration not stated) it is 46.3%.
On the same count and under the same terms, the figure for `O=C(OCC1OCOC2C(COC(=O)c3ccccc3)OCOC12)c1ccccc1` (configuration not stated) is 4.8%; for `O=[N+]([O-])c1ccc(N(CCO)CCO)cc1` it is 9.25%; for `Cc1ccc(NC(=O)C(=O)CC(=O)c2sc(Nc3c(C)cccc3C)nc2C)cc1C` it is -27.7%.
On the same count and under the same terms, next, `COC1CCC(/C=C(\C#N)C2CCC(C)CC2)CC1` (configuration not stated): 12.1%.

The nature of the next assay: NCI Yeast Anticancer Drug Screen. Data for the bub3 strain (AID 167). The conditions noted are these: S. cerevisiae bub3 mutant strain, stronger effect = higher value; at 50.0 µM unless noted. A digest of the protocol: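 Growth of a checkpoint-deficient yeast mutant is measured after compound exposure. Values represent inhibition relative to vehicle.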
With `CNC(=S)NCOCCOC(C)=O`, the growth inhibition was 0.75%.
On the same count and under the same terms, next, `O=C(Cc1ccccc1)CC(CC(=O)Cc1ccccc1)c1ccccc1`: 3.7%.
Same read-out and setting: next, `O=CC(CO)C(C=O)n1ncc2ccccc21` (configuration not stated): 13.3%.
Still for that read-out and setting: next, `[CH3][Sn]([CH3])([S]P(=S)(c1ccccc1)c1ccccc1)[S]P(=S)(c1ccccc1)c1ccccc1`: 19.1%; `N=c1oc(-c2ccccc2)cc2ccccc12`: 15.6%.
Turning to `COc1cc(OC)c2c(c1)OC(c1cccnc1)C(c1ccccc1)C2=O` (configuration not stated), the growth inhibition is 12.5%.
The same measure, in the same setting: next, `O=C1C=CC(=Nc2ccc3c(c2)-c2ccccc2C3)O1`: 1.35%; `COC(=O)Nc1ccc(Cc2ccc(NC(=O)OC)cc2)cc1`: 33.5%.
On the same count and under the same terms, next, `Cc1nc(N(C)C)oc(=O)c1CCc1ccccc1`: 6.9%.
Still for that read-out and setting: next, `CCN(CC)c1ccc(N=Nc2ccc(-c3nc4cccnc4o3)cc2)cc1`: 2.15%.
Take `CCCCCCCCCCCCCCCCCC(=O)CBr`: the growth inhibition was 2.2%.
Same read-out and setting: next, `C(=Nc1cccc2ccccc12)c1cccs1`: 0.25%; `COC(=O)c1ccccc1-c1ccccc1C(=O)O`: 8.3%.
The same measure, in the same setting: next, `C#CCOC(=O)Nc1ccccc1`: -1.1% and -10.6%; `CC1=Nc2ccc([N+](=O)[O-])cc2C1(C)C`: -16.1%.
Still for that read-out and setting: the figure for `CCOC(Cn1ccc[n+]1CC(=O)c1ccccc1)OCC` is -5.75%; for `Cc1nc(C(N)=S)sc1C(=O)C/C(=N/N)C(=O)Nc1ccc(Cl)cc1` it is -17.8%.
With `Cc1nc(CO)c(-c2ccc([N+](=O)[O-])cc2)o1`, the growth inhibition is -13.1%.
With `CCOC(=O)C1=C(O)C[C@]2(O)C3CC=C(C)[C@@H]4CCO[C@](OC)(C[C@H]2C1)[C@]34C(=O)OC` (some centres not stated), the growth inhibition was -1.1%.
`CN1CC(c2ccccc2)C(O)(C2(c3ccccc3)CN(C)CC(c3ccccc3)C2=O)C(c2ccccc2)C1` (configuration not stated): the growth inhibition is -17.4%.
As to `COc1ccc(C(=O)CN2CCN(c3ccccc3)CC2)cc1`, the growth inhibition was 23%.
The same measure, in the same setting: the figure for `COc1ccc2c(c1)OC[C@@H]1c3cc(NS(=O)(=O)c4ccccc4)cc(OCc4ccccc4)c3O[C@H]21` is 1.4%.
Same read-out and setting: next, `CN(C)Cc1cc(C(=O)/C=C/c2ccc(Cl)c(Cl)c2)cc(CN(C)C)c1O`: 2.15%.
Take `N#Cc1c(-c2ccc(Cl)cc2)c(-c2ccc(Cl)cc2)nn(CCOC(=O)CCC(=O)OCCn2nc(-c3ccc(Cl)cc3)c(-c3ccc(Cl)cc3)c(C#N)c2=O)c1=O`: the growth inhibition was 4.75%.
On the same count and under the same terms, the figure for `CN(C)C(=O)C(c1ccccc1)C(c1ccccc1)N(C)C=O` (configuration not stated) is -8.3%; for `Cc1ccc(S(=O)(=O)NC(=O)NNc2ccc(F)cc2)cc1` it is -12.1%; for `CCSc1[nH]c(Nc2nc(-c3ccccc3)n(-c3ccccc3)n2)c(C(N)=O)c1C(N)=O` it is -9.75%.
In the case of `CO[C@@H]1C2=CC=CC=C[C@H]2n2c(=O)n(-c3ccccc3)c(=O)n21`, the growth inhibition is -1.15%.
On the same count and under the same terms, next, `Cn1nc(-c2ccccc2)c(C(=O)/C=C/c2ccccc2)c(N2CCCCC2)c1=O`: 27%; `CC(=O)[C@@]1(O)CC[C@H]2[C@@H]3CC[C@@H]4C[C@H](O)CC[C@]4(C)[C@H]3[C@H](O)C[C@@]21C`: 11.3%; `COc1ccc(/C(C)=N/NC(=O)c2ccncc2)cc1OC`: -40%.
For `CCCCCCCCSC(=N)N`, the growth inhibition is 36.1%.
